ChEMBL document CHEMBL2218924, “A broad activity screen in support of a chemogenomic map for kinase signalling research and drug discovery” (Biochem J, 2013)

What follows are molecules tested against T1, Cyclin-dependent kinase 7/ cyclin H (Homo sapiens) (UniProt P51946+P50613). Conditions: at 1 µM.
For `COc1ccc2c(c[n+](C)c3c4cc5c(cc4ccc23)OCO5)c1OC`, the residual activity was 87%. In the case of `COC(=O)[C@@]1(O)C[C@H]2O[C@]1(C)n1c3ccccc3c3c4c(c5c6ccccc6n2c5c31)C(=O)NC4`, the residual activity is reported as 55%. Molecule `COc1cc2ncnc(Nc3ccc(OCc4ccccc4)cc3)c2cc1OC` has a residual activity of 88%. `COc1ccc2c(c1)/C(=C/c1cnc[nH]1)C(=O)N2` showed a residual activity of 67%. In the case of `CCn1cnc2c(Nc3cccc(Cl)c3)nc(N[C@@H]3CCCC[C@@H]3N)nc21`, the residual activity is reported as 5%. With `O=C1Nc2ccc3ncsc3c2/C1=C/c1c[nH]cn1` the residual activity was 15%. With `O=c1[nH]c2ccccc2n1C1CCN(Cc2ccc(-c3nc4cc5[nH]cnc5cc4nc3-c3ccccc3)cc2)CC1` the residual activity was 98%. In the case of `C[S+]([O-])c1ccc(-c2nc(-c3ccc(F)cc3)c(-c3ccncc3)[nH]2)cc1` (centres undefined), the residual activity is reported as 118%. `O=[N+]([O-])/C=C/c1ccc2c(c1)OCO2` was tested, and the residual activity was 81%. `CC(C)[C@H](CO)Nc1nc(Nc2cccc(Cl)c2)c2ncn(C(C)C)c2n1` gave a residual activity of 17%. Molecule `COc1cc(OC)c(/C=C2\C(=O)Nc3ccccc32)c(OC)c1` has a residual activity of 90%. Molecule `c1cc(-c2cnn3cc(-c4ccc(OCCN5CCCCC5)cc4)cnc23)ccn1` has a residual activity of 50%.

The molecules below were run against T1, Cyclin-dependent kinase 7/ cyclin H (Homo sapiens). Conditions: at 10 µM.
`COC(=O)[C@@]1(O)C[C@H]2O[C@]1(C)n1c3ccccc3c3c4c(c5c6ccccc6n2c5c31)C(=O)NC4` was tested, and the residual activity was 16%. Molecule `COc1cc2ncnc(Nc3ccc(OCc4ccccc4)cc3)c2cc1OC` has a residual activity of 96%. Work on `COc1ccc2c(c1)/C(=C/c1cnc[nH]1)C(=O)N2` yielded a residual activity of 18%. `CCn1cnc2c(Nc3cccc(Cl)c3)nc(N[C@@H]3CCCC[C@@H]3N)nc21` gave a residual activity of -1%. `O=C1Nc2ccc3ncsc3c2/C1=C/c1c[nH]cn1` was tested, and the residual activity was 3%. Molecule `O=c1[nH]c2ccccc2n1C1CCN(Cc2ccc(-c3nc4cc5[nH]cnc5cc4nc3-c3ccccc3)cc2)CC1` has a residual activity of 85%. With `C[S+]([O-])c1ccc(-c2nc(-c3ccc(F)cc3)c(-c3ccncc3)[nH]2)cc1` (centres undefined) the residual activity was 100%. Work on `O=[N+]([O-])/C=C/c1ccc2c(c1)OCO2` yielded a residual activity of 119%. `O=C1c2ccccc2-c2nc3nnnn3nc21` was tested, and the residual activity was 129%. With `CC(C)[C@H](CO)Nc1nc(Nc2cccc(Cl)c2)c2ncn(C(C)C)c2n1` the residual activity was 1%. Work on `COc1cc(OC)c(/C=C2\C(=O)Nc3ccccc32)c(OC)c1` yielded a residual activity of 84%. For `c1cc(-c2cnn3cc(-c4ccc(OCCN5CCCCC5)cc4)cnc23)ccn1`, the residual activity was 9%.

These molecules were tested against T2, CDK9/cyclin T1 (Homo sapiens) (UniProt O60563+P50750). Conditions: at 1 µM.
Work on `COC(=O)[C@@]1(O)C[C@H]2O[C@]1(C)n1c3ccccc3c3c4c(c5c6ccccc6n2c5c31)C(=O)NC4` yielded a residual activity of 10%. `COc1cc2ncnc(Nc3ccc(OCc4ccccc4)cc3)c2cc1OC` gave a residual activity of 100%. `COc1ccc2c(c1)/C(=C/c1cnc[nH]1)C(=O)N2` gave a residual activity of 32%. `CCn1cnc2c(Nc3cccc(Cl)c3)nc(N[C@@H]3CCCC[C@@H]3N)nc21` gave a residual activity of 8%. `O=C1Nc2ccc3ncsc3c2/C1=C/c1c[nH]cn1` showed a residual activity of 5%. `O=c1[nH]c2ccccc2n1C1CCN(Cc2ccc(-c3nc4cc5[nH]cnc5cc4nc3-c3ccccc3)cc2)CC1` gave a residual activity of 104%. `C[S+]([O-])c1ccc(-c2nc(-c3ccc(F)cc3)c(-c3ccncc3)[nH]2)cc1` (centres undefined) showed a residual activity of 98%. Work on `O=[N+]([O-])/C=C/c1ccc2c(c1)OCO2` yielded a residual activity of 112%. Work on `COc1cc2nccc(Oc3ccc(NC(=O)Nc4cc(C)on4)c(Cl)c3)c2cc1OC` yielded a residual activity of 76%. With `CC(C)[C@H](CO)Nc1nc(Nc2cccc(Cl)c2)c2ncn(C(C)C)c2n1` the residual activity was 23%. In the case of `O=C1NC(=O)c2c1c1c3ccccc3n3c1c1c2c2ccccc2n1C1CCC3O1`, the residual activity is reported as 71%. Work on `COc1cc(OC)c(/C=C2\C(=O)Nc3ccccc32)c(OC)c1` yielded a residual activity of 94%. `c1cc(-c2cnn3cc(-c4ccc(OCCN5CCCCC5)cc4)cnc23)ccn1` was tested, and the residual activity was 35%.

These molecules were tested against T2, CDK9/cyclin T1 (Homo sapiens). Conditions: at 10 µM.
For `COC(=O)[C@@]1(O)C[C@H]2O[C@]1(C)n1c3ccccc3c3c4c(c5c6ccccc6n2c5c31)C(=O)NC4`, the residual activity was 2%. For `COc1cc2ncnc(Nc3ccc(OCc4ccccc4)cc3)c2cc1OC`, the residual activity was 87%. `COc1ccc2c(c1)/C(=C/c1cnc[nH]1)C(=O)N2` showed a residual activity of 7%. In the case of `CCn1cnc2c(Nc3cccc(Cl)c3)nc(N[C@@H]3CCCC[C@@H]3N)nc21`, the residual activity is reported as 0%. `O=C1Nc2ccc3ncsc3c2/C1=C/c1c[nH]cn1` showed a residual activity of 3%. `O=c1[nH]c2ccccc2n1C1CCN(Cc2ccc(-c3nc4cc5[nH]cnc5cc4nc3-c3ccccc3)cc2)CC1` showed a residual activity of 105%. `C[S+]([O-])c1ccc(-c2nc(-c3ccc(F)cc3)c(-c3ccncc3)[nH]2)cc1` (centres undefined) gave a residual activity of 108%. For `O=[N+]([O-])/C=C/c1ccc2c(c1)OCO2`, the residual activity was 100%. Molecule `CC(C)[C@H](CO)Nc1nc(Nc2cccc(Cl)c2)c2ncn(C(C)C)c2n1` has a residual activity of 5%. Molecule `O=C1NC(=O)c2c1c1c3ccccc3n3c1c1c2c2ccccc2n1C1CCC3O1` has a residual activity of 66%. In the case of `COc1cc(OC)c(/C=C2\C(=O)Nc3ccccc32)c(OC)c1`, the residual activity is reported as 48%. For `c1cc(-c2cnn3cc(-c4ccc(OCCN5CCCCC5)cc4)cnc23)ccn1`, the residual activity was 5%.
